According to PubChem BioAssay (NCATS):
Inconclusive results are not listed. Entries that show only a call come without a potency. The source made the active and inactive calls. Unless noted, calls come from the whole dose curve; as a rule, active = well fitted inhibition curve with a large enough effect; inconclusive = small, poorly fitted or top-dose-only effect; inactive = no such curve, though single readings can be large or run the other way.

Assays:
[1] = High-throughput drug toxicity screening in the BPDCN cell line Gen2.2 (AID 1224824; call rule not given here;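 note: cells exposed to compounds for 48 h before reading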); conditions: Gen2.2 BPDCN cells; at 45.8 µM (top of the series)
Summary of the method: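 CellTiter-Glo luminescence read after 48 h compound exposure at 37 C defines viability; percent activity set with DMSO as 100% and bortezomib (9.2 uM final) as 0%. 500 exponentially growing cells per well, RPMI plus 10% FBS.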

[2] = High-throughput drug toxicity screening in the BPDCN cell line Cal-1 (AID 1224825; call rule not given here); conditions: Cal-1 BPDCN cell viability, qHTS; at 45.8 µM (top of the series)
Summary of the method: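 Percent activity derived from CellTiter-Glo luminescence, scaling DMSO to 100% and 9.2 uM final bortezomib to 0%. BPDCN Cal-1 cells (500/well, RPMI plus 10% FBS) incubated with compounds 48 hours at 37C before reading.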

[3] = qHTS assay for measurement of the activity of small molecule inhibitors on Zika virus induced Caspase-3 activity in human iPSC derived neural progenitor cells (hNPCs) (AID 1224857); note: nearly all actives have a fitted effect of over 65% in size
Summary of the method: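 Cells were plated at 350 per well and grown 16 to 20 hours. Compound pretreatment lasted one hour, after which ZIKV (2 FFU/cell) was added for 6 hours. Percent inhibition was normalized between uninfected and infected controls.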

[4] = qHTS assay for measurement of the activity of small molecule inhibitors on Zika virus induced Caspase-3 activity in human astrocytoma cells (AID 1224859)
Summary of the method: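 Percent inhibition of virus-induced caspase-3/7 signal is calculated against uninfected and ZIKV-infected control cells. Cells are SNB-19, infected at 2 FFU/cell for 6 h after 1 h compound exposure.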

[5] = qHTS Screen of the MIPE 4.0 Collection Against Ewings Sarcoma (RDES) (AID 1259252); note: nearly all actives have a fitted effect of over 35% in size; note: potency is the fitted concentration of half-maximal effect
Summary of the method: (§1)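 Cells plated in serum-containing RPMI (5% FBS) and treated with compound dilutions for 48 h. Readout luminescent viability; normalization relied on vehicle (no inhibition) and media-only columns (full inhibition).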

[6] = qHTS Screen of the MIPE 4.0 Collection Against Ewings Sarcoma (EW8) (AID 1259255); note: nearly all actives have a fitted effect of over 35% in size; note: potency is the fitted concentration of half-maximal effect
Summary of the method: as §1

[7] = qHTS Screen of the MIPE 4.0 Collection Against Ewings Sarcoma (TC71) (AID 1259253); note: nearly all actives have a fitted effect of over 40% in size; note: potency is the fitted concentration of half-maximal effect
Summary of the method: as §1

For `O=c1[nH]c2ccc(Cl)cc2c(N[C@@H]2CN3CCC2CC3)c1-c1nc2ccccc2[nH]1`, the cell viability, % of control (lower = more cytotoxic) [1] was 2.72%, the viability (% of control) [2] was 2.3% and the Potency [3] was “inactive”. The Potency [4] was “inactive”, the Potency [5] was 1660 nM (active) and the Potency [6] was 74.3 nM (active).

With `C[C@H]1CCCC=CC2C[C@H](O)C[C@@H]2[C@H](O)C=CC(=O)O1` (some centres not stated) the cell viability, % of control (lower = more cytotoxic) [1] was 4.51%, the viability (% of control) [2] was 4% and the Potency [3] was “inactive”. For the same molecule, the Potency [4] was “inactive”, the Potency [5] was “inactive” and the Potency [7] was “inactive”. The Potency [6] was “inactive”.

With `CCC(=O)OC1CCC2C3CCC4=CC(=O)CC[C@@]4(C)C3CC[C@]12C` (some centres not stated) the cell viability, % of control (lower = more cytotoxic) [1] was 223%, the viability (% of control) [2] was 105% and the Potency [3] was “inactive”. For the same molecule, the Potency [4] was “inactive”, the Potency [5] was “inactive” and the Potency [6] was “inactive”.

For `C[C@]12CC[C@H]3[C@@H](CCC4=CC(=O)CC[C@@]43C)[C@H]1CC[C@H]2O`, the cell viability, % of control (lower = more cytotoxic) [1] was 83.2%, the viability (% of control) [2] was 101% and the Potency [3] was “inactive”. For the same molecule, the Potency [4] was “inactive”, the Potency [5] was “inactive” and the Potency [6] was “inactive”.

With `CC(C)(O)C(=O)Nc1ccc([N+](=O)[O-])c(C(F)(F)F)c1` the cell viability, % of control (lower = more cytotoxic) [1] was 21%, the viability (% of control) [2] was 14.7% and the Potency [3] was “inactive”. The Potency [4] was “inactive” and the Potency [7] was 23500 nM (active).

With `C[C@@H]1[C@H](O)[C@@H](C)C=CC=CCCC=CC=CC=CC=C[C@H](O[C@H]2O[C@@H](C)[C@H](O)[C@@H](N)[C@@H]2O)CC2O[C@](O)(C[C@@H](O)[C@H](O)CC[C@@H](O)C[C@@H](O)C[C@@H](O)CC(=O)O[C@H]1C)C[C@H](O)[C@H]2C(=O)O` the cell viability, % of control (lower = more cytotoxic) [1] was 152%, the viability (% of control) [2] was 124% and the Potency [3] was “inactive”. The Potency [4] was “inactive”, the Potency [5] was “inactive” and the Potency [6] was “inactive”.

With `Cc1[nH]nc2ccc(-c3cncc(OC[C@@H](N)Cc4c[nH]c5ccccc45)c3)cc12` the cell viability, % of control (lower = more cytotoxic) [1] was 1.9%, the viability (% of control) [2] was 1.66% and the Potency [3] was “inactive”. For the same molecule, the Potency [4] was “inactive”, the Potency [5] was 209 nM (active) and the Potency [7] was 372 nM (active). The Potency [6] was 2090 nM (active).

For `CC1=C(O)C(=O)C=C2C1=CC=C1[C@@]2(C)CC[C@@]2(C)[C@@H]3C[C@](C)(C(=O)O)CC[C@]3(C)CC[C@]12C`, the cell viability, % of control (lower = more cytotoxic) [1] was 12.3%, the viability (% of control) [2] was 7.21% and the Potency [3] was “inactive”. For the same molecule, the Potency [4] was “inactive”, the Potency [5] was 1320 nM (active) and the Potency [6] was 935 nM (active).

In the case of `N#C[C@H](O[C@@H]1O[C@H](CO[C@@H]2O[C@H](CO)[C@H](O)[C@H](O)[C@H]2O)[C@H](O)[C@H](O)[C@H]1O)c1ccccc1`, the cell viability, % of control (lower = more cytotoxic) [1] was 180%, the viability (% of control) [2] was 52.5% and the Potency [3] was “inactive”. For the same molecule, the Potency [4] was “inactive”, the Potency [5] was 23500 nM (active) and the Potency [7] was 20900 nM (active). The Potency [6] was 20900 nM (active).

With `C#CC1(O)CCC2C3CCC4=CC(=O)CCC4(C)C3CCC21C` (configuration not stated) the cell viability, % of control (lower = more cytotoxic) [1] was 168%, the viability (% of control) [2] was 100% and the Potency [3] was “inactive”. For the same molecule, the Potency [4] was “inactive”, the Potency [5] was “inactive” and the Potency [6] was “inactive”.

For `CC(=Cc1csc(C)n1)[C@@H]1C[C@H]2O[C@@H]2CCC[C@H](C)[C@@H](O)[C@@H](C)C(=O)C(C)(C)[C@@H](O)CC(=O)O1`, the cell viability, % of control (lower = more cytotoxic) [1] was 50.1%, the viability (% of control) [2] was 26.8% and the Potency [3] was “inactive”. For the same molecule, the Potency [4] was “inactive”, the Potency [5] was “inactive” and the Potency [7] was “inactive”. For the same molecule, the Potency [6] was “inactive”.

For `COCC1(CO)C(=O)C2CCN1CC2` (configuration not stated), the cell viability, % of control (lower = more cytotoxic) [1] was 4.6%, the viability (% of control) [2] was 2.52% and the Potency [3] was “inactive”. The Potency [4] was “inactive”, the Potency [5] was 2090 nM (active) and the Potency [6] was 2640 nM (active).

With `C[C@@H]1O[C@@H](O[C@@H]2C=C3CC[C@@H]4[C@@H](CC[C@]5(C)[C@H](c6ccc(=O)oc6)CC[C@@]45O)[C@@]3(C)CC2)[C@H](O)[C@H](O)[C@H]1O` the cell viability, % of control (lower = more cytotoxic) [1] was 16.6%, the viability (% of control) [2] was 3.76% and the Potency [3] was “inactive”. For the same molecule, the Potency [4] was “inactive”, the Potency [5] was 41.8 nM (active) and the Potency [7] was 18.7 nM (active). For the same molecule, the Potency [6] was 16.6 nM (active).

In the case of `CCCC[N+]1(C)[C@H]2CC(OC(=O)[C@H](CO)c3ccccc3)C[C@H]1[C@H]1O[C@H]12` (some centres not stated), the cell viability, % of control (lower = more cytotoxic) [1] was 119%, the viability (% of control) [2] was 120% and the Potency [3] was “inactive”. The Potency [4] was “inactive”, the Potency [5] was “inactive” and the Potency [7] was “inactive”. For the same molecule, the Potency [6] was “inactive”.

For `CCCCCC[C@H]1C(=O)O[C@H](C)[C@H](NC(=O)c2cccc(NC=O)c2O)C(=O)O[C@@H](C)[C@@H]1OC(=O)CC(C)C`, the cell viability, % of control (lower = more cytotoxic) [1] was 177%, the viability (% of control) [2] was 85.6% and the Potency [3] was “inactive”. For the same molecule, the Potency [4] was “inactive”, the Potency [5] was 41.8 nM (active) and the Potency [6] was 105 nM (active).

In the case of `C#C[C@]1(O)C=C[C@@H]2[C@@H]3CCC4=CC(=O)CC[C@@H]4[C@H]3CC[C@@]21CC`, the cell viability, % of control (lower = more cytotoxic) [1] was 62.7%, the viability (% of control) [2] was 74.7% and the Potency [3] was “inactive”. For the same molecule, the Potency [4] was “inactive”, the Potency [5] was “inactive” and the Potency [7] was “inactive”. The Potency [6] was “inactive”.

In the case of `c1ccc(CCCN2CCN(CCOC(c3ccccc3)c3ccccc3)CC2)cc1`, the cell viability, % of control (lower = more cytotoxic) [1] was 8.38%, the viability (% of control) [2] was 5.14% and the Potency [3] was “inactive”. The Potency [4] was “inactive” and the Potency [7] was 16600 nM (active).
